# Screening results from PubChem BioAssay.
# D1 agonist: activates the human D1 dopamine receptor; P21728; HEK293 T-REx D1 cells, calcium flux, agonist mode; 360,000 compounds, 1% hits; activation, % at 2 µM; AID 504660; in the data active = activation above about 30%; also: 0% is about no effect
#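 Inducible HEK293 T-REx D1 cells, force-coupled to calcium signalling, were plated at 4000 cells/well with tetracycline and held overnight at 30 C. After no-wash calcium dye loading, compound-evoked calcium rise over 180 s flagged agonists.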
# D1 antagonist: antagonists of human D1 dopamine receptor. HEK293 TREx D1 cells, calcium flux, dopamine EC80; active compounds read low. 360,000 compounds, 3.2% hits. P21728. AID 504652. activity change, negative = inhibition, % at 10 µM; in the data active = activity change below about -30%; also: % is scaled to controls: 0 for no effect and ±100 for the full control effect
#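 HEK293 T-REx cells expressing inducible, force-coupled D1 receptor; no-wash Ca dye, 30–90 min RT. Cmpd → 180 s read at 1 Hz → EC80 DA → 180 s read.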
# DRD3 antagonist: blocks the human D3 dopamine receptor; 360,000 compounds, 2.5% hits; max response, negative = inhibition, %; D3R cells, DiscoveRx beta-arrestin luminescence, antagonist mode; active compounds read low; in the data active = max response below about -50%; inconclusive = no clear call, values can overlap the other calls; also: % is scaled to controls: 0 for no effect and ±100 for the full control effect
# Target sequence (P35462 whole entry, looked up): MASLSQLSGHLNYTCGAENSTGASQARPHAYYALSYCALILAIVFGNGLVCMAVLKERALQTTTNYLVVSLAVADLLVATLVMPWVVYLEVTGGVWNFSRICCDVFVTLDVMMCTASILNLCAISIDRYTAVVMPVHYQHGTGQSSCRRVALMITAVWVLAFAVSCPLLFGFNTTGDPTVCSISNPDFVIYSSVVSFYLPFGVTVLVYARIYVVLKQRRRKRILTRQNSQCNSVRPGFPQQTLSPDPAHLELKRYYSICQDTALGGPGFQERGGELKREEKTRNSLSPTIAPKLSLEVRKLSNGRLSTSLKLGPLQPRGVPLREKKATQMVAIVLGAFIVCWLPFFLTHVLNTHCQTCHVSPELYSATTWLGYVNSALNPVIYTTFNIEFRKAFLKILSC
#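 Cells plated overnight at 1500 cells/well, then exposed to library compounds with dopamine controls for 90 minutes at 37 degrees C. DiscoveRx reagent added for 30–60 minutes at room temperature; luminescence read, quantitative HTS format.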
# DRD3 agonist: D3 dopamine receptor (human) agonism. P35462. D3R DiscoveRx beta-arrestin cells, luminescence, 90 min. max activation, %. 410,000 compounds, 0.58% hits. AID 652048; in the data active = max activation above about 30%; also: 0% is about no effect
#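 Agonist mode: compounds and dopamine controls were applied to plated cells for 90 min at 37 degrees C after an overnight attachment at 1500 cells/well. Luminescent read-out followed 30 - 60 minutes at room temperature with DiscoveRx detection reagent.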
# D1 PAM: enhances dopamine response at the human D1 receptor | P21728 | HEK293 TREx D1 cells, calcium flux, dopamine EC20 potentiation | potentiation, % at 10 µM | 360,000 compounds, 0.036% hits | AID 504651; in the data active = potentiation above about 30%; also: 0% is about no effect
# * marks the source's active call; other numbers are inactive results; ? = inconclusive; / = no result shown; ! = not active in a repeat. This is a sample that favours compounds with a hit; in the whole collection about 6% have one here.
SMILES,D1 agonist,D1 antagonist,DRD3 antagonist,DRD3 agonist,D1 PAM
O=C(NCCCNC(=O)c1cnccn1)c1cccc(F)c1,1,-3,2,1,-6
CN(C)C(=O)c1ccc2c(c1[N+](=O)[O-])C(=O)c1ccccc1C2=O,3,12,?,-9,11
COC(=O)c1ccc2nc(C)cc(Nc3ccccc3C)c2c1,3,-33*,-10,-6,-2
COc1ccc(CNc2oc(-c3ccc(COc4ccc(Cl)cc4)o3)nc2C#N)cc1,4,-7,/,-6,1
Cc1nn(-c2ccccc2)c2[nH]c(=O)c(CNCCN3CCOCC3)cc12,2,6,-66*,2,-9
CCN(CC)C(=O)C1=C(C)N(CCCOC)C(=O)C(CC(=O)NCc2cccs2)C1 (stereo not given),/,/,34,3,/
OC(CNCCc1ccccc1)COc1ccc(OCC(O)CNCCc2ccccc2)cc1 (stereo not given),34*,-3,-52*,-20,-1
CCCOc1ccc(C(=O)CCC(=O)Nc2ccc(N3CCN(C)CC3)cc2)cc1,5,-79*,-2,-2,-20
CC(=O)Nc1ccc(CN2CCN(c3cccc(C(F)(F)F)c3)CC2)cc1,1,1,-92*,-59,-1
CC1CCc2nc3ccccc3c(C(=O)OCC(=O)N3CCc4ccccc43)c2C1 (stereo not given),5,-8,39,2,3
CCCOc1ccccc1N/C(=N/c1nc(C)cc(C)n1)NC(=O)COc1ccc(OC)cc1,2,4,-8,4,-8
S=C(Nc1ccc(Cl)cc1)NC1CC2CCCC(C1)N2C1CCCC1 (stereo not given),/,/,-19,-15,/
COc1ccccc1NC(=O)CCS(=O)(=O)c1cc2c3c(c1)CCN3C(=O)CC2,1,-22,/,0,3
S=C(c1ccc(Br)cc1)N1CCN(Cc2ccccc2)CC1,1,-7,-78*,-44,-1
COC(=O)c1cc2c(=O)c3ccccc3oc2nc1/C=C/N(C)C,76*,1,16,12,-2
O=C(c1ccc(O)cc1)c1ccc(C(=O)c2ccc(O)cc2)cc1,22,-80*,14,8,-10
CCC(=O)Nc1cccc(NC(=O)c2ccc(C)cc2Cl)c1,0,-46*,2,-2,-4
CCN(C(=O)CSc1nnc(-c2cccc(Cl)c2)n1N)c1c(N)n(Cc2ccccc2)c(=O)[nH]c1=O,/,/,5,6,/
Cn1c(=O)c2c(ncn2CC(=O)OCC(=O)Nc2cccc(C#N)c2)n(C)c1=O,/,/,27,5,/
Cc1ccc(/C=C2/Sc3ccc(C(=O)NCc4ccccn4)cc3NC2=O)cc1,2,2,-17,4,4
CC(/C=C/c1ccccc1)=N/NC(=O)c1cccc(Br)c1,1,5,-53*,-7,4
Cc1ccc(C)c(OCCCCn2cnc3ccccc3c2=O)c1,39*,-19,32,18,-6
CCOc1cc(/C=N/Nc2nnc(C)n2N)ccc1OC(C)=O,0,-33*,?,-4,-2
COc1ccc(CN2CC34C=CC(O3)C(C(=O)O)C4C2=O)cc1 (stereo not given),1,-58*,5,3,/
COC(=O)[C@H](Cc1ccccc1)NC(=O)/C=C/[C@H]1O[C@@H](n2ccc(=O)[nH]c2=O)[C@H](O)[C@@H]1O,/,/,25,2,/
SMILES,D1 agonist,D1 antagonist,DRD3 antagonist,DRD3 agonist,D1 PAM
S=c1[nH]nc(-c2ccco2)n1Cc1ccccc1,9,-7,-81*,-2,-3
Cc1ccc(S(=O)(=O)Nc2cccc(-c3ccc(N4CCCCC4)nn3)c2)s1,1,-80*,/,1,-2
CCCCn1c(=O)c2oc3ccccc3c2n(CC(=O)Nc2cc(C)ccc2C)c1=O,2,16,/,4,-4
O=C(c1ccccc1)N1CCN(c2ncccn2)CC1,3,-2,0,3,-2
CN1C(CC(=O)c2ccccc2)CCCC1CC(O)c1ccccc1 (stereo not given),3,-17,-80*,-46,-3
CNC(=O)COc1ncnc2sc(C)c(C)c12,1,12,0,-12,-1
COc1ccc(F)c(CN(C)CC2CCCN(CCc3ccc(F)cc3)C2)c1 (stereo not given),3,-58*,8,-20,-12
CCc1ccc(NCc2cc3cc4c(cc3n(CC(=O)Nc3ccc(Cl)cc3)c2=O)OCO4)cc1,176*,-2,/,-10,4
c1ccc(N=C2SCCCS2)cc1,/,/,-8,-2,/
N#Cc1ccc(OCC(=O)OCC(=O)c2ccc[nH]2)cc1,5,0,20,1,-18
CC1CCN(C2CCN(C(=O)c3ccccc3F)CC2)CC1,0,-82*,5,-6,-2
O=C(CCN1CCN(C/C=C/c2ccccc2)CC1)Nc1ccccc1,3,5,-58*,4,-3
O=C(CCc1nnc2n(CCc3ccccc3)c(=O)c3ccccc3n12)NCCCN1CCCCC1,0,-56*,28,5,-6
O=[N+]([O-])c1ccc(OCCCCN2CCc3ccccc3C2)cc1,8,-63*,-102*,-21,-8
CCNC(=S)Nc1cc(OC)c(NC(=O)c2ccco2)cc1OC,2,-5,7,7,0
CCC(C)Nc1nc2c(C)cccn2c(=O)c1C=Nc1ccc(OC)cc1 (stereo not given),4,18,25,-1,6
CC1CCN(c2ccc(NC(=O)Cc3ccccc3)cc2)CC1,-1,-6,-8,-23,-5
CCCCOc1ccc(NC(=O)CSc2nnnn2C)cc1,1,8,-113*,-5,-3
Cc1cccc(C(=O)NC2CC3CCCC(C2)N3S(=O)(=O)c2ccccc2)c1 (stereo not given),2,5,5,6,3
CC1=C(C(=O)OCc2ccccc2)C(c2cccc3ccccc23)NC(=O)N1CCCC(=O)O (stereo not given),1,-39*,0,1,-1
O=c1oc2cc(O)ccc2cc1-c1nc(-c2ccc(Cl)c(Cl)c2)cs1,46*,7,/,6,3
NC(=S)c1csc(CCNC(=O)c2ccccc2)n1,/,/,9,1,/
COC(=O)CSc1nc2c(cnn2-c2ccc(F)cc2)c(=O)[nH]1,1,-33*!,1,3,-5
Cc1cccc2sc(N(CCCN(C)C)C(=O)COc3ccccc3)nc12,64*,1,/,-10,-2
CC(C)(C)c1cc(C(=O)NCc2ccccc2)ccn1,7,-32*,17,1,6
O=C(NC1CCCC1)c1sc(=S)n2c1[nH]c(=O)c1ccccc12,29,-4,22,1,-8
N#Cc1cccc(NC(=O)Cn2c3[n+](c4ccc(C(F)(F)F)cc42)CCCCC3)c1,1,-6,-74*,-52,-2
O=C(CCc1ccccc1)Nc1ccccc1[N+](=O)[O-],0,-36*,18,3,-9
COc1ccc(/C=C(\C#N)C(=O)NCc2cccs2)cc1OC,0,-34*,11,-5,0
